Sampled rows, rich in hits. Any-hit rate of the full collection: about 9.8%.
CBFb-RUNX1 inh: blocks binding between human CBF-beta and RUNX1. Q01196+Q13951. AlphaScreen CBFb-His/RUNX1-biotin binding, biochemical. Potency, µM (doses to about 59.8 µM), usual class: inhibitors. 230,000 tested, under 10 active. AID 1477
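Interaction loss through any mechanism counts as activity. Pre-formed complex of His-CBF-beta and biotin-RUNX1 (30 nM apiece) is incubated with compound 15 min, then with 50 ng nickel and 50 ng streptavidin beads for 90 min before AlphaScreen detection.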
HTT ATP protect: Huntington cell model cytoprotection by ATP luminescence; PC12 HTT-Q103 induced, cytoprotection, ATP luminescence, 40 h; Potency, µM (doses to about 56.4 µM), usual class: activators; hit rate 0.14% among 230,000; also: nearly all actives have a fitted effect of over 45% in size
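PC12 cells stably carrying ecdysone-inducible Htt exon 1 (Q103)–GFP were induced with 100 nM tebufenozide (final) alongside library compounds in a dose series. Cytoprotection was scored as retained ATP by ATPlite luminescence.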
ALDH1A1 block: inhibitors of human aldehyde dehydrogenase 1A1; Potency, µM (titrated, usually from 75.3 µM), most hits filed as inhibitors; Purified ALDH1A1, NADH fluorescence, propionaldehyde substrate; hit rate 7.3% among 220,000; AID 1030; active = well fitted inhibition curve with a large enough effect, not every such curve was filed as active; inconclusive = small, poorly fitted or top-dose-only effect, or another doubt; inactive = no such curve, though single readings can be large or run the other way
HttQ103 aggreg: inhibitors of mutant huntingtin aggregate formation in PC12 cells; PC12 HttQ103-GFP aggregates, Acumen cytometry, 40 h; Potency, µM (series often up to 46.1 µM), usual class: inhibitors; hit rate 1.1% among 220,000; AID 1688; also: nearly all actives have a fitted effect of over 60% in size
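PC12/HTTQ103-GFP, ecdysone-inducible; teb 100 nM; cpd qHTS titration; GFP aggregates read on laser cytometer, Ex 488/Em 500-530 nm.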
HPGD block: HPGD (human) dehydrogenase inhibition | P15428 | purified HPGD, NADH fluorescence kinetic, PGE2 substrate | Potency, µM, usual class: inhibitors | hit rate 4.3% among 150,000 | AID 894; active = well fitted inhibition curve with a large enough effect, not every such curve was filed as active; inconclusive = small, poorly fitted or top-dose-only effect, or another doubt; inactive = no such curve, though single readings can be large or run the other way
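NADH formation kinetics: reaction with 30 uM PGE2 and 1 mM NAD+ (final), 20 nM enzyme, Tris-HCl pH 8 with Tween 20, after 15 min compound preincubation at room temperature. Fluorescence change, last versus first of five reads.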
KDM4E inh: JMJD2E (human) inhibition. B2RXH2. Potency, µM (titrated, usually from 57.1 µM), usual class: inhibitors. hit rate 1.6% among 230,000. JMJD2E catalytic domain, FDH-coupled NADH fluorescence (FDH is formaldehyde dehydrogenase); also: nearly all actives have a fitted effect of over 50% in size
Target sequence (B2RXH2 1-337 limits assumed): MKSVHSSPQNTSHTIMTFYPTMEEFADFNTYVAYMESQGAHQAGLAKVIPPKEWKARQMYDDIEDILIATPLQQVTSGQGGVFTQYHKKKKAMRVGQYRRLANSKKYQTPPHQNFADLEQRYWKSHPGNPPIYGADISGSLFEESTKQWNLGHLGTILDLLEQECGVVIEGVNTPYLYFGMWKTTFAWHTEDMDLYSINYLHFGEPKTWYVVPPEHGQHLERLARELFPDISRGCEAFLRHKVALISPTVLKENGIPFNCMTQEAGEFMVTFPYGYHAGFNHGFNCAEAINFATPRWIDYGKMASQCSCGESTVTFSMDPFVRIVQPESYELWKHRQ
Large screens that a line does not name were inactive. Unless noted, calls follow the shape of the dose curve; as a rule, active = well fitted curve in the direction sought with a large enough effect; inconclusive = small, poorly fitted or top-dose-only effect, or another doubt; inactive = no such curve, though single readings can be large; an effect the other way counts as inactive or inconclusive.

O=C(NC1CCCCC1)c1ccc(S(=O)(=O)NCc2cccnc2)cc1	HttQ103 aggreg inconclusive
Cc1ccc(C)n1-c1ccc(C(=O)NCC2CCCO2)cc1 (centres undefined)	HPGD block 8.9µM
COc1ccc(C(=O)Oc2c(CN3CCOCC3)cc(Cl)c3cccnc23)cc1OC	none (no result: CBFb-RUNX1 inh, ALDH1A1 block, HttQ103 aggreg, HPGD block, KDM4E inh)
Cc1ccccc1NC(=O)Cn1c(NCC(C)O)nc2ccccc21 (centres undefined)	none
Cc1sc2ncn(CC(=O)OC(C)C)c(=O)c2c1C	none
c1ccc(OCCSc2nnnn2C2CCCCC2)cc1	ALDH1A1 block inconclusive
COC(=O)C1=C[C@@H](C(=O)OC)[C@@H]2C3=C(C(=O)[C@]2(C)NC(=O)c2ccccc2)[C@H](C)[C@@H]2C(=O)NC(=O)[C@@H]2[C@@H]3C1	none (no result: HTT ATP protect, ALDH1A1 block, HttQ103 aggreg, HPGD block, KDM4E inh)
Cc1cccc(CN(C(=S)Nc2c(C)cccc2C)c2cccnc2)c1	ALDH1A1 block inconclusive, KDM4E inh inconclusive (no result: HPGD block)
CCOC(=O)C1CCN(C(c2cc3ccc(C)c(C)c3[nH]c2=O)c2nnnn2C2CCCCC2)CC1 (centres undefined)	ALDH1A1 block 20µM, KDM4E inh inconclusive
CCc1nc2ccccc2c(C(=O)OCc2nnc(-c3ccccc3)o2)c1C	ALDH1A1 block inconclusive, HPGD block 20µM
O=C(CCN1CCCCC1)Nc1ccccc1	ALDH1A1 block inconclusive (no result: HPGD block)
COc1ccc(Br)cc1C1CC(=O)N2CN(Cc3ccccc3)CSC2=C1C#N (centres undefined)	ALDH1A1 block 0.112µM, HPGD block 7.08µM
O=C(COC(=O)C1(c2cccc(F)c2)CCCC1)NCc1cccs1	none (no result: HPGD block)
CC(C)Cn1c(C(C)C)nc([N+](=O)[O-])c1Sc1ccc(Cl)cn1	ALDH1A1 block 22.4µM
Cc1nn(C)c(C(=O)N/N=C/c2cccc3ccccc23)c1Cl	HTT ATP protect inconclusive
CCc1nc(SCC(=O)N2CCCC2)c2ccccc2n1	none (no result: HttQ103 aggreg)
Cc1cccnc1Sc1c([N+](=O)[O-])ncn1C	ALDH1A1 block 15.8µM
S=C(Nc1ccccc1)Nc1ccc(Cl)cc1Cl	ALDH1A1 block 7.94µM, HttQ103 aggreg inconclusive
CCOC(=O)c1c(OCC)[nH]c2c1cc(O)c1ccccc12	ALDH1A1 block inconclusive, HPGD block inconclusive, KDM4E inh 22µM
CC(/C=C/c1ccco1)=N\NC(=O)COc1ccc(C)c(C)c1	ALDH1A1 block 3.5µM (no result: HPGD block)
COCC(=O)Nc1cc(Sc2ccccc2)ccc1N=C(NC(=O)OC)NC(=O)OC	none (no result: CBFb-RUNX1 inh, ALDH1A1 block, HPGD block, KDM4E inh)
COc1cc(OC)cc(C(=O)Oc2c(CN3CCOCC3)cc(Cl)c3cccnc23)c1	ALDH1A1 block inconclusive, HttQ103 aggreg 4.5µM (no result: HPGD block)
O=C(c1ccc([N+](=O)[O-])cc1)N1CCc2ccccc2C1	HPGD block 28µM (no result: HTT ATP protect)
Cc1cccc(N2CCN(Cc3ccoc3)CC2)c1C	ALDH1A1 block 25µM, HPGD block 14µM, KDM4E inh inconclusive
COc1cc(OC)c(N(C)S(=O)(=O)c2cccc(C(=O)NC3=NCCS3)c2)cc1Cl	KDM4E inh inconclusive (no result: ALDH1A1 block, HPGD block)
N#CC1=C2SCN(Cc3ccccc3)CN2C(=O)CC1c1ccccc1F (centres undefined)	ALDH1A1 block 10µM, HPGD block 28.2µM
COc1ccc(CC(=O)n2nc(-c3ccccc3)nc2NCc2ccco2)cc1	KDM4E inh inconclusive
Cc1ccc(-n2nc(C)c(/C=N/n3c(C)n[nH]c3=S)c2Cl)cc1	HTT ATP protect inconclusive, ALDH1A1 block inconclusive (no result: HPGD block)

From PubChem
